# CASP6 VEID inh – human caspase-6 inhibitors, primary screen, biochemical, VEID-R110 fluorescence, single point, set 2; inhibition, % at 12.5 µM; hit rate 0.53% among 350,000; purified caspase-6, Z-VEID-R110 cleavage fluorescence; P55212; AID 686996, 2013;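 active means mean inhibition across replicates at least about 35%, with every replicate also reaching that limit, limit read from the data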;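 further: 0% = median of neutral control wells and 100% = no fluorescence left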
# Ecoli rRNA inh – reduced GFP signal of wild-type E. coli, primary screen, bacterial rRNA inhibitor project, GFP/RFP fluorescence, OD600, single point | E. coli WT GFP vs humanized-ribosome RFP mutants, 24 h; stronger effect = lower value; DMSO median 0, no signal -100 | hit rate 1.6% among 350,000 | GFP signal change (wild-type ribosome), % (concentration not given with the values);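 active means significant combined selectivity score with lowered wild-type GFP, culture density cut under 30%, mutant RFP and density less affected; inactive means any of these conditions unmet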
# RAD52 anneal inh – RAD52 DNA annealing inhibitors, primary screen, biochemical, FRET, single point, set 2; hit rate 0.46% among 360,000; DNA repair protein RAD52 homolog (Homo sapiens), P43351; AID 651710, 2012; recombinant RAD52 DNA annealing, FRET fluorescence; inhibition, % at 18.7 µM;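 active means every replicate showing at least 50% inhibition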
# NSD2 inh – NSD2 histone methyltransferase inhibitors, primary screen, biochemical, AlphaScreen, single concentration, set 2; NSD2 peptide methylation, 120 min; Histone-lysine N-methyltransferase NSD2 (Homo sapiens), O96028; AID 743445, 2014; inhibition, % at 12.5 µM; hit rate 0.54% among 310,000; in the data active means inhibition above about 50%
# MLL AF4-AF9 inh – inhibitors of AF4 peptide binding to AF9, primary screen, biochemical, AlphaScreen, biotin-AF4 peptide, FLAG-AF9, single point | Protein AF-9 (Homo sapiens), P42568 | inhibition, % at 10 µM | hit rate 0.47% among 350,000 | AID 651704, 2012;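 active means every replicate reaching a set inhibition limit, whatever the replicate mean, cut at about 25% in these data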;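 further: 0% = plate neutral control median and 100% = total signal loss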
# Target sequence (P42568 whole entry, looked up): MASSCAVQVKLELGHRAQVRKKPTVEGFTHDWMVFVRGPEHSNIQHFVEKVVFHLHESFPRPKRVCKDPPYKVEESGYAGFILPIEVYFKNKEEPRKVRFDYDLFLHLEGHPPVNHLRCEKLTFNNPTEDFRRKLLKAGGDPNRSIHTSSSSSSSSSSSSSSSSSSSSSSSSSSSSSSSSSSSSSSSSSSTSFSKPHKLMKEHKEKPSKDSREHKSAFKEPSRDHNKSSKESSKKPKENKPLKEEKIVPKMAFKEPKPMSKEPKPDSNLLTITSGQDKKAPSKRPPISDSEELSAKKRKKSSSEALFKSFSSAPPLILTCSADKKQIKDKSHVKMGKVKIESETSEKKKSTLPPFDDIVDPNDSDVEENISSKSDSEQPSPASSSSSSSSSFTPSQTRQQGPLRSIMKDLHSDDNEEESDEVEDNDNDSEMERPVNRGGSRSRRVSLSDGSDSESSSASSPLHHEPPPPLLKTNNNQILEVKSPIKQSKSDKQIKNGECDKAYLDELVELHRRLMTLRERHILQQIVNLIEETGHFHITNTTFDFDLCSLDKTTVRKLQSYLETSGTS
# An asterisk follows results filed as active; i = inactive; x = not tested or not shown. Most compounds without a hit are left out; they make up all but 2.5% or so of the library.
SMILES,CASP6 VEID inh,Ecoli rRNA inh,RAD52 anneal inh,NSD2 inh,MLL AF4-AF9 inh
COc1ccc(N2CCc3c(C)nc4c(OC)cc(OC)cc4c32)c(OC)c1,x,x,x,5,x
Cc1ccc(/C=C/C(=O)c2ccc(C)cc2)cc1,x,x,x,0,x
C[C@H]1CN([C@@H](C)CO)C(=O)Cc2cc(NC(=O)c3ccncc3)ccc2O[C@@H]1CN(C)Cc1ccc2c(c1)OCO2,0,-5,2,x,-1
COc1ccc(C)cc1NC(=O)NNC(=O)C1CCC(C(C)(C)C)CC1 (centres undefined),-1,-17*,-5,1,0
CC1CCN(C(=O)N2c3ccccc3Sc3ccccc32)CC1,x,x,x,-5,x
Cc1cc(C)n(-c2nc(NCc3cccnc3)c3c4c(sc3n2)COC(C)(C)C4)n1,x,x,x,-1,x
CC(=O)Nc1ccc2nc(NC(=O)c3cccnc3)sc2c1,2,32,-15,x,-2
COc1cccc(NC(=O)Nc2ccc3c(c2)C(=O)N(C)C[C@@H](OC)[C@@H](C)CN(CC2CC2)[C@@H](C)CO3)c1,-2,-2,70*,x,9
O=C(NC1CCCCC1)c1cccc2c1C(=O)c1ccc(N3CCCC3)cc1S2(=O)=O,-2,12,-269,x,0
COc1ccc(CC(=O)Nc2nc(-c3ccc(F)c(F)c3)cs2)cc1,-1,-34,-31,0,0
COc1ccccc1C#Cc1ccc([C@@H]2[C@@H](CO)N3CCCCN(C(=O)C4CCCC4)C[C@H]23)cc1,0,x,62*,x,0
C[C@@H]1CN([C@H](C)CO)C(=O)c2cccc(NC(=O)c3ccc(-c4nccs4)cc3)c2O[C@H]1CN(C)C(=O)Nc1ccccc1,-4,-2,7,x,-5
CCN(CC)CCN(C(=O)c1ccc(S(=O)(=O)N(C)C2CCCCC2)cc1)c1nc2c(C)cccc2s1,0,-8,-18,-5,2
COc1ccccc1CNc1cncnc1,1,-23*,0,2,-10
COCCNC(=O)c1ccc(-c2cn[nH]c2)c2ccoc12,2,14,-4,-1,-2
O=C(N/N=C/c1ccc(O)c(O)c1)N/N=C/c1ccc(O)c(O)c1,75*,6,-1,x,-4
COc1ccccc1C(=O)N/C(=C\c1ccc(Br)cc1)C(=O)N1CCCC1,7,-40*,-1,1,1
CCc1ccc(/C=N/NC(=O)c2cc(-c3cccc([N+](=O)[O-])c3)n[nH]2)cc1,-2,-19*,-11,1,3
Cc1ccc(C(=O)/C=C/C(=O)c2ccc(C)cc2)cc1,3,-24*,-7,-5,-3
CCN1/C(=C/c2ccc3cc(C)ccc3[n+]2CC)Sc2cc(C)c(C)cc21,-35,50,i,161*,18
Cc1ccc(C2=NN=C(NC(=O)CSc3nncn3C)SC2)cc1,x,-23*,-30,9,-1
COc1ccc(Cl)cc1-c1nc(-c2ccc(NC(=O)c3ccncc3)cc2)no1,x,x,x,-2,x
CCOC(=O)c1c(C)[nH]c(C(=O)C(C)OC(=O)c2cnc(C)cn2)c1C (centres undefined),-3,-26*,-12,2,0
COc1ccc(NC(=O)Nc2ccc3c(c2)C(=O)N(C)C[C@@H](OC)[C@@H](C)CN[C@H](C)CO3)cc1,x,0,x,x,x
CCc1cc(C(=O)c2ccc(OC)cc2)c(NC(=O)CCC(=O)O)s1,-2,-42*,-12,0,-7
SMILES,CASP6 VEID inh,Ecoli rRNA inh,RAD52 anneal inh,NSD2 inh,MLL AF4-AF9 inh
C[C@@H]1CN([C@@H](C)CO)C(=O)c2cc(-c3ccccc3)cnc2O[C@@H]1CN(C)C,-2,-4,5,x,-4
CCCCCOc1ccc(C2C(C(=O)c3ccc(C)o3)=C(O)C(=O)N2c2cc(C)on2)cc1 (centres undefined),39*,-10,-7,1,-2
COC1=CC(=O)C(C2CC(=O)c3c(O)cc(O)cc3O2)=CC1=O (centres undefined),44*,-1,-12,15,-11
O=C(Nc1cccc(C(=O)N2CCOCC2)c1)c1ccc([N+](=O)[O-])cc1,42*,13,0,-5,1
CN(C)c1ccc(C=C2C=Cc3ccccc32)cc1,-1,3,-32,-3,4
CN(/N=C/c1cc(Cl)ccc1O)C1=NS(=O)(=O)c2ccccc21,2,-21*,-2,-1,-2
COc1ccc(N2CCN(Cc3nc(-c4ccccc4)no3)CC2)cc1,2,-19*,-22,16,5
COc1ccc(/C=C2\Oc3cc(OCC(N)=O)ccc3C2=O)cc1OC,2,-29*,-30,-4,0
CCC(=O)N1N=C(c2c(O)n(C)c(=O)n(C)c2=O)CC1c1ccccc1 (centres undefined),0,-46*,-7,-2,-1
O=C(c1cc(-c2cccc(Br)c2)nc2ccccc12)N1CCCC1,3,-26,-14,-1,-3
CCO/C=C1/C(=O)N(Cc2ccccc2)C(=O)c2ccccc21,94*,17,-6,4,5
COC(=O)c1sccc1NC(=S)N(C)C1CCCCC1,-1,-26*,-5,4,-1
OC(COC(c1ccc(F)cc1)c1ccc(F)cc1)CN1CCCC(C(F)(F)F)C1 (centres undefined),-2,-23*,-13,-2,4
COc1ccc(C2N(c3ccccc3)C(=O)C2(F)F)cc1OC (centres undefined),0,-23*,-9,-3,-2
O=C(OCc1cccc(F)c1)c1ccc2c(=O)n3c(nc2c1)CCC3,0,-24*,-12,x,-14
C[C@@]12CCC3[C@@](CCC4[C@@]3(C)CCC[C@@]4(C)C(=O)O)(CC1=O)C2 (some centres undefined),1,-40,-5,x,-1
COc1cc2[nH]c(=S)nc(NCC3CCCO3)c2cc1OC (centres undefined),-1,3,7,5,x
CCCc1nc2oc3ccccc3c(=O)c2c(=O)n1-c1ccc(C)cc1,-1,-46*,-18,-1,-1
CCCN(C)C[C@H]1OCc2cnnn2CCCC(=O)N([C@@H](C)CO)C[C@H]1C,-3,-1,8,x,0
